This passage reports inhibition results from PubChem BioAssay.

A number with no mark means an inactive call. No rule for the calls is given here.

The target of this assay is Pantothenate synthetase (Mycobacterium tuberculosis (strain ATCC 25618 / H37Rv)) (UniProt P9WIL5). Description: Recombinant Mtb pantothenate synthetase (PanC) inhibitors, coupled enzyme, confirmatory (AID 375).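 Also: 0% = full reaction with vehicle and 100% = no enzyme background.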 To be noted: coupled enzyme assay; at 10 µM, active compounds read high.
Sequence of Pantothenate synthetase (Mycobacterium tuberculosis (strain ATCC 25618 / H37Rv)) (P9WIL5 whole entry, looked up): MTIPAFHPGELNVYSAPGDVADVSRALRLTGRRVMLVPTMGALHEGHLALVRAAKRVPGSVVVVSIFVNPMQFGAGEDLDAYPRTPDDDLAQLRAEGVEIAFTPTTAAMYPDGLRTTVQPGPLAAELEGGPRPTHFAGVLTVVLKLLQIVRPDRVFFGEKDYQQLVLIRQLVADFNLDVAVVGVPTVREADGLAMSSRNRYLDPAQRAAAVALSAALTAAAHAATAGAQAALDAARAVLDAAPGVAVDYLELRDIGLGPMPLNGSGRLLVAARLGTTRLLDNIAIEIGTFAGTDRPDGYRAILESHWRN
By inhibition is commonly meant the change of the read-out against control, counted positive when it falls. For the molecule `Nc1nc(N)nc(-c2ccccc2)n1`, the inhibition is 0%.

For `Cc1ccccc1CSCC(=O)c1c(N)n(C)c(=O)n(C)c1=O`, the inhibition was 2%.

Regarding `O=C(CSc1ncn[nH]1)c1ccco1`, the inhibition is 0%.

Turning to `CC1CCCC(C(=O)OCc2ccccc2)N1` (stereo not drawn), the inhibition is 0%.

As for `Cc1csc(NC(=O)c2ccoc2C)n1`, the inhibition was 0%.

As to `Cc1ccc(S(=O)(=O)Nc2cc(C(=O)O)ccc2N2CCCCC2)cc1`, the inhibition is 0%.

For `O=C(c1ccc(=O)[nH]c1)N(Cc1ccco1)C1(C(=O)NC2CCCC2)CCCCC1`, the inhibition was 0%.

As for `CC1(C)S[C@@H]2[C@H](NC(=O)C(C(=O)O)c3ccccc3)C(=O)N2[C@H]1C(=O)O` (stereo partly drawn), the inhibition is 0%.

In the case of `O=C(OCC(=O)N1CCC(Cc2ccccc2)CC1)c1ccc[nH]c1=O`, the inhibition is 0%.

For the molecule `c1ccc(Cn2nnnc2CN2CCCC2)cc1`, the inhibition was 0%.

On to `CCn1c2ccccc2c2cc(NC(=O)Cc3ccc(S(=O)(=O)N4CCOCC4)s3)ccc21`, for which the inhibition is 0%.

On to `O=C(c1ccc(NS(=O)(=O)c2cccs2)cc1)N1CCCCC1`, for which the inhibition was 0%.

For `CCSc1nnc(-c2cccs2)o1`, the inhibition is 0%.

Take `O=C(Nc1nnc(SCC(=O)N2CCCCC2)s1)C1CCCCC1`: the inhibition is 5%.

For the molecule `Cc1ccc(-c2noc(CCC(=O)NCCc3ccccc3Cl)n2)cc1`, the inhibition was 1%.

Consider `O=C(NC12CC3CC(CC(C3)C1)C2)C1CCCN1C(=O)NC1CCCCC1` (stereo not drawn), for which the inhibition is 0%.

Regarding `COc1ccccc1NC(=O)C1(C)Cc2ccccc2C(=O)O1` (stereo not drawn), the inhibition is 0%.

With `Cc1[nH]c2ccc(F)cc2c(=O)c1SC(F)(F)C(F)C(F)(F)F` (stereo not drawn), the inhibition was 1%.
